In PubChem BioAssay (Tox21):
Records with an inconclusive call do not appear. Activity calls are given as the source filed them. Unless noted, calls come from the whole dose curve; as a rule, active = well fitted curve in the direction sought with a large enough effect in the repeat runs; inconclusive = weak or mixed curves; inactive = no such curve, though single readings can be large; an effect the other way counts as inactive or inconclusive.

What was measured:
[1] = A CellTox Green Cytotoxicity Assay to monitor cytotoxicity in HEK293 cells - 32 hour (AID 1224881); note: nearly all actives have a fitted effect of over 40% in size
How it was run: (§1)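 HEK293 cells premixed with CellTox Green dye were seeded at 600 cells/well and left 5 h at 37 C/5% CO2 before pin transfer of 23 nL compound in DMSO. Fluorescence from dye bound to dead-cell DNA was read during 40 h treatment.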

[2] = A CellTox Green Cytotoxicity Assay to monitor cytotoxicity in HepG2 cells - 0 hour (AID 1224882); note: nearly all actives have a fitted effect of over 35% in size
How it was run: (§2)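 HepG2 cells were seeded together with the CellTox Green dye at 600 cells/well, left 5 h at 37 C/5% CO2, then given compounds in DMSO. Fluorescence from dye bound to dead-cell DNA was read repeatedly over 40 h of treatment at 37 C.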

[3] = A CellTox Green Cytotoxicity Assay to monitor cytotoxicity in HepG2 cells - 32 hour (AID 1224883); note: nearly all actives have a fitted effect of over 50% in size; note: potency is the fitted concentration of half-maximal effect
How it was run: as §2

[4] = A CellTox Green Cytotoxicity Assay to monitor cytotoxicity in HEK293 cells - 8 hour (AID 1224884); note: nearly all actives have a fitted effect of over 35% in size
How it was run: as §1

[5] = qHTS RealTime-Glo MT Cell Viability Assay in HepG2 cells - 16 hour (AID 1224885); note: nearly all actives have a fitted effect of over 50% in size
How it was run: (§3)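 Real-time, nonlytic viability: 600 HepG2 cells/well mixed with NanoLuc enzyme plus prosubstrate; 5 h settle, compound (DMSO) added by pintool; luminescence monitored over 40 h at 37 C.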

[6] = qHTS RealTime-Glo MT Cell Viability Assay in HEK293 cells - 24 hour (AID 1224886); note: nearly all actives have a fitted effect of over 50% in size; note: potency is the fitted concentration of half-maximal effect
How it was run: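 Cells + reagent dispensed (600 cells/well, HEK293) → 5 h at 37 C/5% CO2 → 23 nL compound in DMSO pinned → 40 h at 37 C → luminescence read at 0, 8, 16, 24, 32, 40 h.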

[7] = A CellTox Green Cytotoxicity Assay to monitor cytotoxicity in HEK293 cells - 16 hour (AID 1224888); note: nearly all actives have a fitted effect of over 35% in size
How it was run: as §1

[8] = qHTS RealTime-Glo MT Cell Viability Assay in HepG2 cells - 0 hour (AID 1224889); note: nearly all actives have a fitted effect of over 50% in size
How it was run: as §3

[9] = qHTS assay to identify small molecule antagonists of the estrogen receptor alpha (ER-alpha) signaling pathway using the BG1 cell line in the presence of 0.1 nM 17-beta-estradiol - cell viability counter screen (AID 1259241); note: nearly all actives have a fitted effect of over 40% in size
How it was run: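 VM7Luc4E2 cells (endogenous full-length ER-alpha, 4xERE-luciferase), cultured 5 days in charcoal-stripped serum, exposed to compounds with 0.1 nM 17beta-estradiol (final) for 22 hr at 37C. Viability read in same wells as live-cell protease fluorescence after 30 min.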

[10] = qHTS assay to identify small molecule antagonists of the androgen receptor (AR) signaling pathway using the MDA cell line in the presence of 0.5 nM R1881 - cell viability counter screen (AID 1259242); note: nearly all actives have a fitted effect of over 45% in size
How it was run: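 MDA-kb2 cells (human breast carcinoma, stably carrying MMTV-luciferase reporter) were exposed to compounds with 0.5 nM R1881 (final) for 16 hr at 37C, 0% CO2; viability then read as live-cell protease fluorescence (CellTiter-Fluor, 30 min) in the same wells.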

[11] = target: Estrogen receptor (Homo sapiens) (UniProt P03372); test: qHTS assay to identify small molecule antagonists of the estrogen receptor alpha (ER-alpha) signaling pathway using the BG1 cell line in the presence of 0.1 nM 17-beta-estradiol (AID 1259244); note: nearly all actives have a fitted effect of over 50% in size
Chain of Estrogen receptor (Homo sapiens) (P03372 whole entry, looked up): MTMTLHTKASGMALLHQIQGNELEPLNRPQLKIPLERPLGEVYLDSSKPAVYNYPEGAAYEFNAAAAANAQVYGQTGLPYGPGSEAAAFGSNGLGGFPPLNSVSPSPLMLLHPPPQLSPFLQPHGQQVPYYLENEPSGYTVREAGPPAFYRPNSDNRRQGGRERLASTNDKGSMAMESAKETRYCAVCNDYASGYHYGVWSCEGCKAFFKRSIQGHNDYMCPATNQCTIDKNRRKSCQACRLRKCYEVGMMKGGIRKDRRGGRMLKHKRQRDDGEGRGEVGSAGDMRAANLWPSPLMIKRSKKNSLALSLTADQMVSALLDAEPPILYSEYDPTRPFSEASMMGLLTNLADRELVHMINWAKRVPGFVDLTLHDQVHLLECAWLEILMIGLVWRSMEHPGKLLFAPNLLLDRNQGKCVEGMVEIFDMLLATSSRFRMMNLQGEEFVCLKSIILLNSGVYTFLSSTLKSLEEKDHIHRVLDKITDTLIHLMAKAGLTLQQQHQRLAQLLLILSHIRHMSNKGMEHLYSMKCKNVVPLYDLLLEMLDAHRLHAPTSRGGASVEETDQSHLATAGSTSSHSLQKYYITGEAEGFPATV
How it was run: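 VM7Luc4E2 cells (endogenous full-length ER-alpha, stable 4xERE-luciferase) were grown 5 days in phenol red-free medium with charcoal-stripped FBS, then exposed 22 h at 37C to compounds plus 0.1 nM (final) 17beta-estradiol; ONE-Glo luminescence read-out.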

[12] = qHTS assay to identify small molecule HDAC inhibitors (AID 1259364); note: top concentration of the series differs between compounds; nearly all actives have a fitted effect of over 45% in size
How it was run: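 Wild-type HCT-116 cells were plated overnight, exposed to compounds for 2 h at 37 °C, then given HDAC-Glo class I/II luminogenic reagent for 30 min at room temperature before luminescence was read.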

[13] = qHTS assay to identify small molecule HDAC inhibitors - cell viability counter screen (AID 1259365)
How it was run: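 Wild-type HCT-116 cells, 1,500/well, cultured overnight, then compound-treated 2 h at 37 C. Viability measured as ATP luminescence with CellTiter-Glo after 30 min at room temperature.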

[14] = qHTS assay to identify small molecule agonists of the sonic hedgehog signaling (Shh) pathway - cell viability counter screen (AID 1259366); note: nearly all actives have a fitted effect of over 50% in size
How it was run: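 NIH/3T3-derived Gli1-Luc reporter cells, 2,000 per well, received compound after 4 h and were treated about 23 h at 37C. Viability measured in the same wells by CellTiter-Fluor fluorescence after 1 h.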

[15] = qHTS assay to identify small molecule antagonists of the sonic hedgehog signaling (Shh) pathway - cell viability counter screen (AID 1259367); note: nearly all actives have a fitted effect of over 55% in size
How it was run: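 After a 4 hr settling period, 3T3 Gli1-Luc cells were treated with DMSO-dissolved chemicals and conditioned medium, kept 24 hr at 37C in 5% CO2, and assayed for viability by CellTiter-Fluor fluorescence following 1 hr reagent incubation.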

[16] = qHTS assay to identify small molecule agonists of the sonic hedgehog signaling (Shh) pathway (AID 1259368; calls by dose curve; note: series mostly up to about 92 µM; nearly all actives have a fitted effect of over 15% in size)
How it was run: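 NIH/3T3-derived 3T3Gli1-Luc cells carrying a stably integrated Gli1 response element–firefly luciferase reporter were plated, left 4 hr at 37 C, then given compounds in DMSO for 24 hr. Luminescence was read 30 min after adding luciferase reagent.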

[17] = qHTS RealTime-Glo MT Cell Viability Assay in HEK293 cells - 8 hour (AID 1224887)
How it was run: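 HEK293 cells mixed with RealTime-Glo reagents (NanoLuc plus cell-permeant prosubstrate) at 600 cells/well, preincubated 5 h at 37 C/5% CO2, then given 23 nL compound in DMSO. Nonlytic luminescence from viable cells was read at 0, 8, 16, 24, 32 and 40 h.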

[18] = A CellTox Green Cytotoxicity Assay to monitor cytotoxicity in HepG2 cells - 8 hour (AID 1224890); note: nearly all actives have a fitted effect of over 45% in size
How it was run: as §2

[19] = qHTS assay to identify small molecule phospholipidosis (PLD) inducers (AID 1259344; active = well fitted curve in the direction sought with a large enough effect; an effect the other way counts as inactive or inconclusive)
How it was run: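 HepG2 cells grown on collagen I take up LipidTOX Red while exposed to compound for 24 h; after fixation they are imaged at 20x and pit metrics are extracted.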

Measured: Potency

CCCCc1ccc(O)cc1
active: [3] 21.8 µM | [6] 19.5 µM
not listed: [17] | [18] | [19]
inactive: all other assays above

OC(Cn1cncn1)(c1ccc(F)cc1)c1ccccc1F (stereo not given)
not listed: [7] | [15] | [19]
inactive: all other assays above

CCCSC(=O)Cl
not listed: [6] | [14] | [19]
inactive: all other assays above

COC(=O)c1c(C(F)F)nc(C(F)(F)F)c(C2=NCCS2)c1CC(C)C
not listed: [7] | [15] | [16] | [19]
inactive: all other assays above

CCOC(=O)NC(=S)Nc1ccccc1NC(=S)NC(=O)OCC
not listed: [6] | [8] | [11] | [12] | [16] | [19]
inactive: all other assays above

CCN(CC)c1nc(C)cc(OP(=S)(OC)OC)n1
not listed: [6] | [8] | [14] | [19]
inactive: all other assays above

CCOP(=S)(OCC)Oc1cc(-c2ccccc2)on1
not listed: [15] | [17] | [19]
inactive: all other assays above

O=C(NCO)NCO
not listed: [6] | [13] | [19]
inactive: all other assays above

C=C(C)[C@@H]1CC=C(C=O)CC1
not listed: [7] | [11] | [14] | [19]
inactive: all other assays above

ClC(Br)Br
not listed: [6] | [12] | [19]
inactive: all other assays above

C[C@@H]1CN(C2CCC(C#N)(c3ccc(F)cc3)CC2)CC[C@]1(C(=O)O)c1ccccc1 (stereo not given in full)
not listed: [7] | [13] | [14] | [16] | [18]
inactive: all other assays above

C[C@]12CC[C@H]3[C@@H](CC=C4C[C@@H](O)CC[C@@]43C)[C@@H]1CC[C@@H]2O
not listed: [7] | [11]
inactive: all other assays above

O=C(CCN1CC1)OCC(CO)(COC(=O)CCN1CC1)COC(=O)CCN1CC1
not listed: [6] | [11] | [18] | [19]
inactive: all other assays above
